# Compound activity (PubChem)
# In the library only some 4.7% were active in any assay of this set; here they are far more common.
# TIM10 inh: inhibits growth of TIM10 yeast strain. S. cerevisiae TIM10 strain growth, BacTiter-Glo luminescence, 24 h. inhibition, % at 10 µM. 330,000 compounds, 1.4% hits;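 active = inhibition of 40% or more at the single tested concentration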;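 note: wild-type TIM10 isogenic control strain grown at permissive 25 °C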
# ATG4B inhibitor: blocks human ATG4B protease cleavage of LC3 substrate; Q9Y4P1; ATG4B cleavage of LC3-PLA2, NBD-HPC fluorescence, 1 h; inhibition, % at 8.33 µM; 340,000 compounds, 0.51% hits; in the data active = inhibition above about 40%
# Target sequence (Q9Y4P1 whole entry, looked up): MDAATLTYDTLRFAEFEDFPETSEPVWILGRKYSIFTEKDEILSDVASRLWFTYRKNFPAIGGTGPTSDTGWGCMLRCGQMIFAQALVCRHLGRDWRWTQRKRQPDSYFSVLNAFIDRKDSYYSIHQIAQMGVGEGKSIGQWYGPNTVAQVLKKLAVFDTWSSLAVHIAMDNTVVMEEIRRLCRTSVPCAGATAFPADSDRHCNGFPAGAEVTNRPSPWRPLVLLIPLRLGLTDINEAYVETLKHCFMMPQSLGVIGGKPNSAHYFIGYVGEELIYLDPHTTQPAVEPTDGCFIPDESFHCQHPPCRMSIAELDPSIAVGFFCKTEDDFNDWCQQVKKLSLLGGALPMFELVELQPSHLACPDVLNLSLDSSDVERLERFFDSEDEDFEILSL
# PfHsp90 yeast 2: growth inhibition of yeast expressing Plasmodium Hsp90. S. cerevisiae expressing PfHsp90, BacTiter-Glo ATP, 48 h; yeast lacking PDR1 and PDR3 efflux regulators. inhibition, % at 9.4 µM. 310,000 compounds, 0.32% hits. AID 504621;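 active = every replicate shows inhibition above about 80%, whatever the replicate mean, limit read from the data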;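 note: 0% = DMSO neutral controls and 100% = 20 µM radicicol positive controls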
# tim23-1 inh: tim23-1 yeast growth inhibition. AID 463212. 330,000 compounds, 1.3% hits. inhibition, % at 20 µM. S. cerevisiae tim23-1 growth, BacTiter-Glo luminescence, 24 h;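 active = growth inhibition of the mutant yeast at or above 50%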;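 note: temperature-sensitive mutant grown at 25 °C; plate controls were DMSO-treated mutant yeast for no effect and medium wells lacking yeast for full effect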
# SKKanGAS inh: blocks kanamycin growth of S. pyogenes SKKanGAS strain; BacTiter-Glo, 6 h; inhibition, % at 7.5 µM; 300,000 compounds, 1.3% hits; AID 1662;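 active = mean replicate score, as percent of positive control median, at least 50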;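 note: strain carries kanamycin resistance gene driven by streptokinase promoter and grows in 40 µg/ml kanamycin; loss of luminescence reflects streptokinase promoter inhibition or plain growth inhibition; 0% = median of DMSO wells and 100% = positive control at its reference dose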
# tim10-1 inh: tim10-1 yeast growth inhibition; inhibition, % at 20 µM; S. cerevisiae tim10-1 ts strain growth, BacTiter-Glo, 24 h; 330,000 compounds, 2.2% hits;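 active = inhibition of at least 40%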;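 note: mutant grown at 25 °C; 0% = DMSO wells with yeast and 100% = wells holding no yeast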
# TIM10 conf: TIM10 yeast growth inhibition, confirmed | shares compounds with TIM10 inh | AID 463215 | S. cerevisiae tim10 strain growth, BacTiter-Glo luminescence, 24 h | inhibition, % at 10 µM | 4,600 compounds, 63% hits;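 active = inhibition of yeast growth at or above a set limit in either of two replicates at 10 µM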;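 note: this counterscreen used the strain with wild-type TIM10; 0% = yeast with DMSO and 100% = medium wells lacking yeast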
# Starred values were filed as active, the others as inactive; . = no result shown; ! = a repeat was not active.
SMILES,TIM10 inh,ATG4B inhibitor,PfHsp90 yeast 2,tim23-1 inh,SKKanGAS inh,tim10-1 inh,TIM10 conf
O=C(O)CNC(=S)N(Cc1ccccc1)Cc1cccs1,-9,6,-6,11,.,2,.
O=C1c2ccccc2C(=O)C1c1ccnc2ccccc12,49*,5,9,25,3,20,39*
CCC(=O)N1CCc2cc(S(=O)(=O)NCCC(=O)NC3CCCc4ccccc43)ccc21 (stereo unspecified),-19,-8,.,5,4,-1,.
CSc1cccc(Nc2ccc(S(=O)(=O)N3CCOCC3)cc2[N+](=O)[O-])c1,14,8,-31,36,.,30,.
CCOC(=O)c1ccc2c(c1)nc(SCc1cn3ccsc3n1)n2CC,44*,1,-3,35,7,23,34*
CC(C)CC(=O)NC(c1ccccc1Cl)c1c(O)ccc2ccccc12 (stereo unspecified),-3,-9,2,16,46,3,.
Cc1ccccc1OCc1nnc(SCC(=O)N2CCc3ccccc32)n1C,7,-7,.,20,3,22,.
CCCn1nnc(NC(=O)c2ccc(OCC)c(Cl)c2)n1,-12,2,1,7,-2,-5,.
CCCCN(Cc1ccccc1)S(=O)(=O)c1c(N)n(C)c(=O)n(C)c1=O,4,6,-12,20,1,6,.
Cc1ccc(C)c(NC(=S)NCc2ccc3c(c2)OCO3)c1,41*,-7,0,3,7,25,0
c1ccc(CNc2ncnc3ccccc23)cc1,81*!,5,16,-21,-1,8,-16
Cc1csc(SCC(=O)Nc2cccc(C)c2C)n1,0,-14,-6,7,.,-6,.
CCO[C@@H]1OC(C(=O)NC2CC2)=C[C@H](c2csc3ccccc23)[C@H]1CCCO,2,-3,24,0,4,-20,.
Cc1n[nH]c(C)c1CCOc1ccc(C(C)C)cc1,49*,-3,-15,43,96*,36,30*
CC(C)(C)c1ccc(/C=N/NC(=S)NC2CCCCC2)cc1,96*,1,-21,37,39,35,48*
CC1(c2ccc(OC(F)F)cc2)NC(=O)N(CC(=O)Nc2ccc(OC(F)F)cc2)C1=O (stereo unspecified),10,-10,-6,4,-2,-9,.
CCCn1nnnc1NCc1c(F)cccc1Cl,1,-8,1,12,1,5,.
O=C(c1ccccc1)N1N=C(C(F)(F)F)CC1(O)c1ccc(F)cc1 (stereo unspecified),67*,-4,3,37,-15,0,23
CN(C)CCN(Cc1ccccc1)C(=O)C1CCN(c2ncnc3c2nc2n3CCCCC2)CC1,5,-1,-8,-1,-8,10,.
CCOC(=O)c1sc(NC(C)=O)cc1C,12,2,-5,6,4,-8,.
CC1CCCCN1Cc1c(O)ccc2c(=O)c(-c3nc4ccccc4s3)c(N)oc12 (stereo unspecified),42*,-29,-10,46,12,22,25
C=CCOC(=O)C1=C(C)NC(=S)NC1/C=C/c1ccccc1 (stereo unspecified),43*,-5,-4,7,-1,29,1
O=C(NC1=NCCS1)c1csc2ccccc12,44*,-1,12,28,-1,34,28
CC(OC(=O)Cc1c(F)cccc1Cl)C(=O)NCCC1=CCCCC1 (stereo unspecified),12,3,5,18,5,27,.
Fc1cccc(-c2cc3nc(-c4ccccc4)cc(N4CCC5(CC4)OCCO5)n3n2)c1,15,-3,-25,21,7,21,.
SMILES,TIM10 inh,ATG4B inhibitor,PfHsp90 yeast 2,tim23-1 inh,SKKanGAS inh,tim10-1 inh,TIM10 conf
O=C1CC(C(=O)N2CCN(S(=O)(=O)c3cccc(F)c3)CC2)CN1Cc1ccccc1Cl (stereo unspecified),-6,-8,-3,-24,-9,-22,.
OC(CNCc1ccco1)Cn1c2ccc(Br)cc2c2cc(Br)ccc21 (stereo unspecified),46*,-6,44,21,52*,8,65*
O=C(Nc1ccc2c(c1)nc1n2CCOC1)c1ccccc1,63*,-4,3,44,-6,35,47*
CCOC(=O)c1cc2cc3ccccc3cc2[nH]1,43*,3,-25,45,.,32,12
COC(=O)c1ccc(/C=N/NC(=O)CC(=O)NCc2cccnc2)cc1,3,10,9,5,-17,-5,.
CN=c1scc(-c2cccs2)n1/N=C/c1ccccc1O,8,24,25,4,2,12,.
CCOC(=O)N1CCN(C(=O)CN(C2CCCCC2)S(=O)(=O)c2c(C)cc(C)cc2C)CC1,41*,-6,.,42,9,24,28
C/C(=N\NC(=S)NC(C)C)c1cccc([N+](=O)[O-])c1,42*,-8,-27,37,-2,34,6
COc1ccc(C(c2c(C)[nH][nH]c2=O)c2c(C)[nH][nH]c2=O)cc1Br,39,-6,-15,35,-2,14,.
Cc1cccc(C(=O)Nc2nnc(COc3ccccc3)s2)c1,5,-6,5,-10,-8,-6,.
COCCn1c(SCC(N)=O)nnc1-c1c[nH]c2ccccc12,3,3,1,-2,-4,-1,.
Cc1cc(NC(=O)c2cccc(Oc3ccccc3)c2)n[nH]1,61*,2,18,3,31,37,66*
Cc1c(C(=O)NCc2ccc(F)cc2)c(-c2ccccc2)nn1-c1ccccc1,43*,-7,4,26,-5,28,37*
O=C(Nc1ncnc2sc3c(c12)CCCCC3)c1ccccc1,29,-7,.,42,3,30,.
CCOC(=O)C(Oc1ccc2c(-c3ccccc3)cc(=O)oc2c1)c1ccccc1 (stereo unspecified),7,18,8,12,-11,14,.
c1ccc(-c2onc3cc4c(cc23)OCCO4)cc1,44*,1,-16,-3,-3,33,52*
COC(=O)COc1ccc(S(=O)(=O)N2CCCCCC2)cc1C,3,-15,20,7,3,8,.
O=C(Nc1ccc(S(=O)(=O)N2CCOCC2)cc1)c1ccc(Cl)s1,41*,-31,-1,33,-1,36,30
CC(C)n1c(N2CCN(C(=O)Nc3ccccc3)CC2)nc2ccccc21,44*,-13,-12,24,2,20,43*
COc1cccc(-c2cc(C(=O)N3CCN(C(=O)c4ccco4)CC3)on2)c1,47*,0,-36,9,21,1,9
CC(C)NC(=S)NC(c1ccccc1)(c1ccccc1)c1ccccc1,45*,1,-6,44,81*,34,49*
COc1ccc(C(=O)NNC(=S)NC(=O)c2ccc(Cl)cc2)cc1,42*,-1,0,31,79*,18,7
